Common to all, as to assay: NCI-60 one-dose screen, 48 h (100 = growth as untreated, 0 = no growth, -100 = all killed)
Common to all, as to settings: 10 µM unless noted

Assay [1] deals with DU-145 prostate.
The subject of assay [2] is K-562 leukemia.
The subject of assay [3] is MALME-3M melanoma.
Assay [4] concerns MDA-MB-231 breast.
For assay [5], the system named is RXF 393 renal.
Assay [6] deals with SF-268 CNS.
Assay [7] concerns SF-295 CNS.
Assay [8] has as its system SF-539 CNS.
Assay [9] has as its system UACC-257 melanoma.
The subject of assay [10] is M14 melanoma.

Compounds without any hit were thinned out: in the full panel of roughly 83,000, 20% have a hit.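 Compound tested at a single concentration for 48 hours in 96-well plates; a percent growth value below 10 was scored as active.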 Values without a mark were called inactive. Activity calls are given as the source filed them.

The values below come from PubChem BioAssay (NCI).

Consider `Nc1ccn(C2CC(N)C(CO)O2)c(=O)n1` (stereo unspecified), for which the growth was 51.2% in assay [1]; 83.9% in assay [2]; 79.2% in [3]; 94.4% in [4]; 128% in assay [5]; 102% in [6]. Moreover, the growth was 82.4% in assay [7], 76.3% in [8] and 96% in [9].

`CC(=O)N=c1ccc2nc3c(cc(N)c4ccccc43)oc-2c1`: the growth was -96% (active) in assay [1]; -55.7% (active) in assay [2]; -67.3% (active) in assay [3]; -9.2% (active) in [4]; 14% in assay [5]; -11.1% (active) in assay [6]. The growth in assay [7] was -65.7% (active); in assay [8] it was -71.2% (active); in [9], -81.5% (active).

In the case of `CC(C)Sc1ncnc2nc[nH]c12`, the growth in assay [1] was 121%; in [2] it was 113%; in assay [3], 109%; in assay [4], 105%; in [5] it was 93%; in assay [6], 121%. Besides, the growth in [7] is 107%; in [8] it was 100%; in assay [9], 91.7%.

`CC(c1ccccc1)N(C)C` (stereo unspecified): the growth in assay [1] is 119%; in assay [2], 28%; in [3], 141%; in assay [4] it was 99.1%; in assay [5] it was 124%; in assay [6] it was 108%. Besides, the growth in assay [7] is 131%; in [8] it was 103%; in assay [9], 116%.

`CCCCOC(=O)c1ccccc1O`: the growth was 120% in [1]; 131% in [2]; 104% in assay [3]; 104% in assay [4]; 161% in [5]; 117% in assay [6]. In addition, the growth in assay [7] was 110%; in [8], 106%; in assay [9], 99.4%.

`OCC1CCC(O)C(CO)N1` (stereo unspecified): the growth in [1] was 113%; in [2], 116%; in [3], 106%; in [4], 106%; in [5] it was 107%; in [6], 106%. For the same compound, the growth in assay [7] was 91%; in [8], 87.9%; in assay [9] it was 110%; in [10] it was 96.5%.

As to `CCN(CC)CCOC(=O)Nc1c(C(C)C)cccc1C(C)C`, the growth in [1] was 116%; in assay [2] it was 99%; in assay [3], 98.2%; in assay [4] it was 104%; in assay [5], 107%; in assay [6] it was 106%. The results for the growth in [7], in assay [8] and in assay [9] were 102%, 96.6% and 97.5%, respectively.

Regarding `CCOC(=O)c1cc(Cl)c(O)c(Cl)c1`, the growth in [1] was 104%; in [2], 121%; in [3] it was 114%; in assay [4] it was 106%; in [5], 116%; in assay [6] it was 97.7%. Besides, the figures for the growth in assay [7], in [8] and in assay [9] were 103%, 106% and 109%, respectively.

For the compound `Cc1ccc(C)c(CN(C)C)c1O`, the growth is 108% in assay [1]; 119% in assay [2]; 94.8% in assay [3]; 109% in [4]; 107% in [5]; 104% in assay [6]. The figures for the growth in assay [7], in assay [8] and in [9] were 97.8%, 96.5% and 105%, respectively.

Regarding `CCN(CC)c1ccc2nc3ccc(N=Nc4ccc(N(C)C)cc4)cc3[n+](-c3ccccc3)c2c1`, the growth is -98% (active) in assay [1]; -4.96% (active) in assay [2]; -54.1% (active) in [3]; -46.4% (active) in assay [4]; -87.8% (active) in assay [5]; 9.77% (active) in [6]. The growth in [7] is -82.2% (active); in [8], -69.2% (active); in assay [9], -52.5% (active); in assay [10], -75% (active).

Turning to `Cc1ccc(S(N)(=O)=O)cc1Cl`, the growth in assay [1] is 120%; in [2], 92.3%; in assay [3], 116%; in assay [4], 98%; in assay [5] it was 125%; in assay [6], 108%. For the same compound, the growth in assay [7] was 113%; in assay [8], 106%; in [9], 109%.

`Cc1ccc2nc(-c3ccc(N=Cc4ccccc4O)cc3)sc2c1`: the growth in assay [1] was 96.8%; in [2] it was 84.8%; in assay [3], 90.3%; in assay [4], 62.2%; in assay [5], 83.4%; in assay [6], 97.7%. Further, the growth in assay [7] is 109%; in assay [8] it was 89.3%; in [9], 78.8%; in assay [10], 78.4%.

As to `NNc1ncccn1`, the growth in [1] is 116%; in assay [2], 102%; in assay [3] it was 118%; in [4], 100%; in assay [5] it was 120%; in assay [6] it was 103%. Moreover, the growth in assay [7] is 108%; in assay [8], 105%; in [9], 104%; in assay [10], 108%.

For `CSCCC(NC(=O)C(Cl)Cl)C(=O)O` (stereo unspecified), the growth in assay [1] is 108%; in assay [2], 97.8%; in assay [3], 114%; in assay [4], 99.3%; in assay [5], 97.1%; in [6], 99.1%. The growth is 98.1% in assay [7] and 96.1% in assay [8].

On to `c1ccc2c(NCCCN3CCN(CCCNc4c5ccccc5nc5ccccc45)CC3)c3ccccc3nc2c1`, for which the growth is -63.4% [100 µM] (active) in assay [1]; -10.1% [100 µM] (active) in assay [2]; -69.7% [100 µM] (active) in assay [3]; -40.3% [100 µM] (active) in [4]; -90.3% [100 µM] (active) in assay [5]; -34.9% [100 µM] (active) in [6]. The growth in assay [7] is -48.1% [100 µM] (active); in assay [8] it was -79.2% [100 µM] (active); in [9], -36.4% [100 µM] (active).

For the compound `Cc1ccccc1NC(=O)Oc1ccc(Cl)cc1C(=O)c1ccccc1`, the growth in assay [1] is 87.4%; in assay [2], 96.1%; in assay [3], 105%; in [4] it was 85.1%; in [5], 82%; in [6], 72.7%. Besides, the growth in assay [7] was 107%; in [8] it was 87.3%; in assay [9], 102%.

Take `Cc1[nH]c(=S)[nH]c(=O)c1C`: the growth in assay [1] is 110%; in [2], 99.7%; in assay [3], 109%; in [4] it was 105%; in assay [5] it was 115%; in [6] it was 108%. For the same compound, the growth in assay [7] is 103%; in [8], 103%; in assay [9], 92.9%.

Turning to `COC1=C(OC)C(=O)C(SC/C=C(\C)CCCC(C)CCCC(C)CCCC(C)C)=CC1=O` (stereo unspecified), the growth was 32% in assay [1]; 8.26% (active) in [2]; 5.25% (active) in assay [3]; 15.5% in assay [4]; -0.159% (active) in [5]; 28.7% in [6]. The growth was 16.5% in [7], 16.9% in assay [8] and 13.6% in assay [9].

With `Clc1cccc(Cl)c1CSc1nc2ccccc2n2cccc12`, the growth in assay [1] is 92.8%; in [2] it was 89%; in [3] it was 91.4%; in assay [4], 98.2%; in assay [5] it was 97.6%; in [6], 96.9%. Moreover, the growth in assay [7] is 98%; in [8] it was 102%; in [9], 95.6%.

Take `C=CC(C)(C)n1cc(C2=C(O)C(=O)C(c3cn(C(C)(C)C=C)c4ccccc34)=C(O)C2=O)c2ccccc21`: the growth is 92.9% in assay [1]; 79.5% in assay [2]; 90.6% in [3]; 92.6% in [4]; 93.2% in assay [5]; 74.7% in assay [6]. Further, the growth in [7] is 83.5%; in [8], 76.6%; in assay [9], 94%.

As for `Cc1onc(-c2ccccc2Cl)c1C(=O)Cl`, the growth in [1] was 121%; in [2] it was 101%; in assay [3], 109%; in [4] it was 101%; in assay [5] it was 115%; in [6] it was 117%. Also, the growth in [7] was 91.7%; in assay [8] it was 113%; in assay [9], 103%; in [10] it was 108%.

Take `O=C1C=C[C@H](O)[C@@]2(CO)O[C@@H]12`: the growth in assay [1] was 95.6%; in assay [2] it was 4.07% (active); in assay [3], 77.7%; in [4], 105%; in assay [5] it was 23.1%; in assay [6], 100%. In addition, the growth in assay [7] was 109%; in [8], 70.1%; in [9], 108%.

Regarding `CC(C)C1CCC(C)C(O)C1` (stereo unspecified), the growth in [1] is 106%; in assay [2] it was 103%; in assay [3], 109%; in [4], 93.9%; in assay [5], 108%; in assay [6], 100%. For the same compound, the growth in assay [7] was 100%; in [8], 100%; in [9] it was 85.6%; in assay [10] it was 101%.

Take `CC1(C)OC(=O)CC1=O`: the growth in assay [1] was 109%; in assay [2] it was 92.2%; in assay [3] it was 105%; in assay [4] it was 104%; in assay [5], 103%; in assay [6], 103%. Further, the growth in assay [7] is 106%; in assay [8], 102%; in [9], 89.4%; in [10], 93.9%.

In the case of `CCNc1ccc2ccccc2c1N=Nc1ccc(N=Nc2ccccc2)cc1`, the growth in assay [1] is 121%; in assay [2], 125%; in assay [3], 128%; in [4], 93.4%; in assay [5] it was 118%; in assay [6], 117%. Further, the growth was 107% in assay [7], 104% in [8] and 123% in assay [9].

As to `O=C(O)CCCCCNC(=O)OCc1ccccc1`, the growth in assay [1] is 98%; in assay [2] it was 124%; in [3], 97.2%; in assay [4], 102%; in assay [5] it was 119%; in assay [6], 100%. Further, the growth in [7] is 99.8%; in assay [8], 97.5%; in assay [9], 112%; in [10], 92.7%.

Regarding `CCCc1cccc(CCC)c1NC(=O)Nc1cc(Cl)cc(Cl)c1`, the growth was 107% in [1]; 100% in assay [2]; 87.5% in [3]; 90.2% in assay [4]; 116% in [5]; 94.9% in assay [6]. The growth is 109% in assay [7], 92.4% in [8] and 86% in assay [9].

Regarding `Nc1c(O)c(S(=O)(=O)O)c(O)c2c1C(=O)c1ccccc1C2=O`, the growth in assay [1] was 21.4%; in assay [2] it was 22.1%; in [3], -0.703% (active); in assay [4], 42.3%; in assay [5] it was 75.3%; in assay [6], 45.9%. The growth in [7] is 12.8%; in [8] it was 61.6%; in [9], 1.57% (active).

Turning to `CC(=O)c1ccc(C)cc1`, the growth in [1] was 114%; in assay [2], 114%; in assay [3], 90.8%; in assay [4] it was 114%; in assay [5], 97.6%; in assay [6] it was 107%. Further, the growth in assay [7] was 109%; in [8], 114%; in [9] it was 92%.

For the compound `CC(=O)NC(CCc1ccc(Cl)c(Cl)c1)c1cccc(O)c(=O)c1` (stereo unspecified), the growth is 16.6% in [1]; 11.2% in assay [2]; -17.9% (active) in [3]; 28.3% in [4]; 18.6% in assay [5]; 8.61% (active) in assay [6]. Further, the growth in assay [7] is -22.2% (active); in assay [8], 2.57% (active); in [9] it was -11% (active).

As for `C=CCC(OC(C)=O)c1ccc(C(C)C)cc1` (stereo unspecified), the growth is 118% in assay [1]; 108% in assay [2]; 124% in [3]; 122% in [4]; 113% in assay [5]; 110% in assay [6]. Besides, the growth was 126% in assay [7], 104% in assay [8] and 105% in assay [9].

Regarding `Nc1ncnc(Nc2ccccc2)n1`, the growth in [1] is 120%; in [2], 98.8%; in [3], 124%; in [4] it was 115%; in assay [5], 118%; in [6], 112%. For the same compound, the growth is 113% in assay [7], 108% in assay [8], 108% in assay [9] and 106% in assay [10].
